Test results reported in PubChem BioAssay (NCATS).
Several values for one entry are separate records, joined by “and”; a condition that tells them apart may be missing. Equal entries are not always repeated. Results filed as inconclusive are left out. A structure can be active in one record and inactive in another. Activity calls are given as the source filed them. Unless noted, calls come from the whole dose curve.

Experiments:
[1] = target: Estrogen receptor (Homo sapiens) (UniProt P03372); experiment: qHTS assay for small molecule antagonists of estrogen receptor alpha signaling (AID 588513; active = well fitted curve in the direction sought with a large enough effect in the signal ratio, with a control signal flat, not every such curve was filed as active; the % refers to the signal ratio; note: % is set by controls: 0 for no effect and ±100 for the full control effect)
In short: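 Antagonist mode: inhibition of 0.5 nM 17-beta-estradiol-driven beta-lactamase reporter in HEK 293 ER-alpha-UAS-bla cells, 18 h at 37C, CCF4 readout after 2 h at RT. Normalised to estradiol and DMSO; titration fitted to Hill.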

[2] = target: Estrogen receptor (Homo sapiens) (UniProt P03372); experiment: qHTS assay for small molecule agonists of estrogen receptor alpha signaling (AID 588514);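 note: 0% = vehicle only and 100% = reference agonist; nearly all actives have a fitted effect of over 70% in size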
In short: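 ER-alpha-UAS-bla GripTite HEK293 cells, 5000/well in 2% charcoal/dextran-stripped FBS medium, treated with compound titrations 18 h at 37 C. CCF4 beta-lactamase read by fluorescence after 2 h RT; normalised to 20 nM 17-beta-estradiol (100%) and DMSO (0%), Hill fit for EC50 and efficacy.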

[3] = qHTS assay for small molecule antagonists of peroxisome proliferator-activated receptor delta signaling (AID 588535); conditions: HEK293T PPARd-UAS-bla, beta-lactamase FRET ratio, 18 h; 460 nm channel;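 note: cells co-treated with a PPAR-delta agonist as stimulator during compound exposure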
In short: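 Reporter: UAS-bla under PPAR-delta response element, HEK293T host. Medium: 2% charcoal/dextran FBS. Dosing: titration, 18 hrs, 37 C. Detection: CCF4, 2 hrs RT, 405 ex/460 and 530 em.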

[4] = target: Vitamin D3 receptor (Homo sapiens) (UniProt P11473); experiment: qHTS assay for small molecule antagonists of vitamin D receptor signaling (AID 588541); note: potency is the fitted concentration of half-maximal effect
In short: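 VDR-UAS-bla HEK293T cells (2000/well, 2% charcoal-stripped FBS) were treated with titrated compounds plus 1-alpha,25-dihydroxyvitamin D3 (50 nM or 3 nM final) for 16 h at 37 C. CCF4 beta-lactamase fluorescence was read; Hill fits gave IC50.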

[5] = target: Vitamin D3 receptor (Homo sapiens) (UniProt P11473); experiment: qHTS assay for small molecule agonists of vitamin D receptor signaling (AID 588543);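 note: 0% = DMSO basal and 100% = reference agonist control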
In short: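 Agonist-mode beta-lactamase reporter: HEK293T VDR-UAS-bla cells in charcoal-stripped 2% FBS, compound series 16 h 37 C, CCF4 2 h RT. EC50 from Hill fit, scaled against DMSO and 50 nM calcitriol control.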

[6] = qHTS assay for small molecule agonists of retinoid X receptor alpha signaling (AID 588544); conditions: HEK293T RXRa-UAS-bla, beta-lactamase reporter, 18 h; 530 nm emission;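 for activation: 0% = DMSO basal wells and 100% = reference agonist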
[7] = target: Retinoic acid receptor RXR-alpha (Homo sapiens) (UniProt P19793); experiment: as above
[8] = target: Thyroid hormone receptor beta (Homo sapiens) (UniProt P10828); experiment: qHTS assay for small molecule agonists of thyroid hormone receptor beta signaling (AID 588545);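 note: 0% = DMSO only and 100% = 10 nM T3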
In short: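 Stimulation of a TR-driven beta-lactamase reporter was quantified in GripTite HEK 293 cells. Compound series ran for 18 hrs; curves were normalized to T3 and DMSO controls and fitted to yield EC50.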

[9] = qHTS assay for small molecule antagonists of retinoid X receptor alpha signaling (AID 588546; active = well fitted inhibition curve with a large enough effect in the signal ratio, with a control signal flat, not every such curve was filed as active; the % refers to the signal ratio; note: potency is the fitted concentration of half-maximal effect); conditions: HEK293T RXRa-UAS-bla, beta-lactamase ratio, antagonist mode; measured here: W530 green channel, cytotoxicity proxy
In short: (§1)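 Beta-lactamase reporter inhibition, read as CCF4 fluorescence ratio (ex 405, em 460/530 nm) after 2 h at RT. HEK293T UAS-bla cells, 2500/well, were stimulated with 9-cis-RA at 500 or 100 nM final alongside test compound for 18 h at 37 C.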

[10] = target: Retinoic acid receptor RXR-alpha (Homo sapiens) (UniProt P19793); experiment: as above; conditions: HEK293T RXRa-UAS-bla, beta-lactamase ratio, antagonist mode
In short: as §1

[11] = target: Androgen receptor (Homo sapiens) (UniProt P10275); experiment: qHTS assay for small molecule agonists of androgen receptor signaling (AID 588515; active = well fitted curve in the direction sought with a large enough effect in the signal ratio, with a control signal flat; the % refers to the signal ratio; note: % is set by controls: 0 for no effect and ±100 for the full control effect); conditions: AR-UAS-bla HEK293, beta-lactamase ratio, agonist 16 h; stronger effect = higher value
In short: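 EC50 and efficacy came from Hill fits of titrations (up to 92 uM) normalized to 30 nM R1881 as 100% and DMSO as 0%. Compound exposure was 16 h at 37 C on AR-UAS-bla HEK293 cells, with a 405/460/530 nm CCF4 fluorescence read.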

[12] = target: Androgen receptor (Homo sapiens) (UniProt P10275); experiment: qHTS assay for small molecule antagonists of androgen receptor signaling (AID 588516; active = well fitted curve in the direction sought with a large enough effect in the signal ratio, with a control signal flat, not every such curve was filed as active; the % refers to the signal ratio; note: potency is the fitted concentration of half-maximal effect)
In short: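 Antagonist mode: inhibition of R1881-stimulated (10 nM final) bla reporter in GeneBLAzer AR HEK 293 cells, 16 h at 37C, compounds titrated. IC50 and efficacy from Hill-equation fits of 405/460–530 nm FRET ratios.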

[13] = target: Bile acid receptor (Homo sapiens) (UniProt Q96RI1); experiment: qHTS assay for small molecule antagonists of farnesoid X receptor signaling (AID 588526); note: % is set by controls: 0 for no effect and ±100 for the full control effect
In short: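 Concentration-response titrations were fitted to the Hill equation for half-maximal inhibition and maximal response, with data normalised to 50 uM chenodeoxycholic acid and DMSO control wells. Cells: FXR-UAS-bla HEK293T, dialyzed FBS.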

[14] = target: Glucocorticoid receptor (Homo sapiens) (UniProt P04150); experiment: qHTS assay for small molecule agonists of glucocorticoid receptor signaling (AID 588532; active = well fitted curve in the direction sought with a large enough effect in the signal ratio, with a control signal flat; the % refers to the signal ratio;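 note: 100% = dexamethasone at 0.1 µM and 0% = DMSO only wells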); conditions: HeLa MMTV-bla, beta-lactamase ratio, agonist, 18 h; stronger effect = higher value; percent of dexamethasone control, DMSO zero
In short: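 MMTV-bla HeLa, beta-lactamase reporter; medium with 1% charcoal/dextran-stripped FBS; cpds up to 92 uM, 18 h, 37 C; CCF4 readout 460/530 nm; Hill fit → EC50, efficacy vs 0.1 uM dexamethasone = 100%.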

[15] = target: Glucocorticoid receptor (Homo sapiens) (UniProt P04150); experiment: qHTS assay for small molecule antagonists of glucocorticoid receptor signaling (AID 588533; active = well fitted inhibition curve with a large enough effect in the signal ratio, with a control signal flat, not every such curve was filed as active; the % refers to the signal ratio;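 note: cells stimulated with 2 nM dexamethasone as agonist; % is set by controls: 0 for no effect and ±100 for the full control effect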)
In short: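 Antagonist-mode qHTS: compound titrations added to GRE-bla HeLa cells, then dexamethasone 2 nM final; 18 h, 37 C. CCF4 FRET fluorescence normalized to dexamethasone and DMSO; IC50 from Hill fit.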

[16] = target: Peroxisome proliferator-activated receptor gamma (Homo sapiens) (UniProt P37231); experiment: qHTS assay for small molecule agonists of peroxisome proliferator-activated receptor gamma signaling (AID 588536; active = well fitted curve in the direction sought with a large enough effect in the signal ratio, with a control signal flat, not every such curve was filed as active; the % refers to the signal ratio;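 note: 0% = DMSO basal wells and 100% = rosiglitazone at 2 µM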)
In short: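 PPAR-gamma-UAS-bla HEK293 cells in medium with 1% charcoal/dextran-treated FBS were exposed to compounds for 16 h at 37 C. Beta-lactamase activity was read with CCF4 substrate (405 nm excitation, 460/530 nm emission).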

[17] = target: Peroxisome proliferator-activated receptor gamma (Homo sapiens) (UniProt P37231); experiment: qHTS assay for small molecule antagonists of peroxisome proliferator-activated receptor gamma signaling (AID 588537; active = well fitted inhibition curve with a large enough effect in the signal ratio, with a control signal flat, not every such curve was filed as active; the % refers to the signal ratio; note: potency is the fitted concentration of half-maximal effect)
In short: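 We seeded GeneBLAzer HEK293 reporter cells at 3000 per well, allowed 6-6.5 h attachment at 37 C, then co-treated with test compound titrations and 50 nM rosiglitazone overnight (16 h). Inhibition was quantified from 460/530 nm emission ratios.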

[18] = target: DNA dC->dU-editing enzyme APOBEC-3G (Homo sapiens) (UniProt Q9HC16); experiment: qHTS for inhibitors of Vif-A3G interactions: Validation (AID 588379; active = well fitted inhibition curve with a large enough effect; note: 0% is about no effect)
In short: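 HeLa cells stably expressing Vif and A3G-eYFP, 700 cells/well, incubated overnight at 37 deg C, then exposed to compound overnight at 37 deg C. Inhibition of Vif-mediated degradation read as increased yellow fluorescence (Ex 488/Em 500-530) by laser-scanning cytometry.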

Glucocorticoid receptor (Homo sapiens), sequence (P04150 whole entry, looked up): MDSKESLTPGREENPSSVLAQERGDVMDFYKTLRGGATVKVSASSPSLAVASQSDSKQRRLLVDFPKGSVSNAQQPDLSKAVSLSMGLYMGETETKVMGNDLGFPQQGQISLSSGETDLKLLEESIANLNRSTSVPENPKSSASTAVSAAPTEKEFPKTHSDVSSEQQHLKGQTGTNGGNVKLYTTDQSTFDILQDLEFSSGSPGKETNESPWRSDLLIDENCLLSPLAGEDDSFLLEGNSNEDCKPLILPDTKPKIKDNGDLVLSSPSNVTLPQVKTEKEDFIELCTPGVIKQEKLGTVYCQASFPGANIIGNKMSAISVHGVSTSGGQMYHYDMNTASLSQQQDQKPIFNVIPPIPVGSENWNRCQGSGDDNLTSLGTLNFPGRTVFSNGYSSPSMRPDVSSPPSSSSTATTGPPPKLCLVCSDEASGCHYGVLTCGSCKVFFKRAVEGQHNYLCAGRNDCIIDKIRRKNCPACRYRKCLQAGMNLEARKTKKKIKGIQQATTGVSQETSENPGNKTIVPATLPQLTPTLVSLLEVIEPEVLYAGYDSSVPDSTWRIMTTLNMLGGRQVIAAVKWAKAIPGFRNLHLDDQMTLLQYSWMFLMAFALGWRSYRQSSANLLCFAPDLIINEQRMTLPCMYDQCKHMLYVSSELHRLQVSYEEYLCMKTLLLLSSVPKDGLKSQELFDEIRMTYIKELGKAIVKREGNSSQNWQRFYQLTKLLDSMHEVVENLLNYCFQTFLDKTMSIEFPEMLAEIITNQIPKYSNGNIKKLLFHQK
Bile acid receptor (Homo sapiens), sequence (Q96RI1 whole entry, looked up): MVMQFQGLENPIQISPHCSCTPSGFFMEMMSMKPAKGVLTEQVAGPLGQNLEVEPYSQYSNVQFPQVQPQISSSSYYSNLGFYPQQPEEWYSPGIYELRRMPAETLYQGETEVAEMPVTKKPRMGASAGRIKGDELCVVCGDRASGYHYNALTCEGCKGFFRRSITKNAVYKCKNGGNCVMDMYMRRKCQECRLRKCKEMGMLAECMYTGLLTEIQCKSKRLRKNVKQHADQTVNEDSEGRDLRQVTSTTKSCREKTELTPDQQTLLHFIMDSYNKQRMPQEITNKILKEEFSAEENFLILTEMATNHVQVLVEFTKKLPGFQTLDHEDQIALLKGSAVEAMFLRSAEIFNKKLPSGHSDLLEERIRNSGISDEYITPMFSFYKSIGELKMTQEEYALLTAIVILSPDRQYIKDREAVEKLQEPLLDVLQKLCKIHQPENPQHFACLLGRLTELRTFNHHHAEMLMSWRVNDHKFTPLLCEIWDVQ
Retinoic acid receptor RXR-alpha (Homo sapiens), sequence (P19793 whole entry, looked up): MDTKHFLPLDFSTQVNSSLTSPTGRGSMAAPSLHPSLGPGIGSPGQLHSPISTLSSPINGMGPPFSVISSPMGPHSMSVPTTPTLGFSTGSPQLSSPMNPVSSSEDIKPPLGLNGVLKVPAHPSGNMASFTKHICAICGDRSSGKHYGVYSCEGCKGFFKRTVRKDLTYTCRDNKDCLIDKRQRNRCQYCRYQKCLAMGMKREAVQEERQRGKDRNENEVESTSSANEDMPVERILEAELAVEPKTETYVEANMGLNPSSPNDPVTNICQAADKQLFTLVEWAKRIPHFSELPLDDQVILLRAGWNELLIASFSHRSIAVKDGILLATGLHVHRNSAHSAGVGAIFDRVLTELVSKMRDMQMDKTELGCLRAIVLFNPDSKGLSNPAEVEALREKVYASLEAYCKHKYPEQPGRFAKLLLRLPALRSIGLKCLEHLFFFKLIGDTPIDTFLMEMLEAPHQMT
Vitamin D3 receptor (Homo sapiens), sequence (P11473 whole entry, looked up): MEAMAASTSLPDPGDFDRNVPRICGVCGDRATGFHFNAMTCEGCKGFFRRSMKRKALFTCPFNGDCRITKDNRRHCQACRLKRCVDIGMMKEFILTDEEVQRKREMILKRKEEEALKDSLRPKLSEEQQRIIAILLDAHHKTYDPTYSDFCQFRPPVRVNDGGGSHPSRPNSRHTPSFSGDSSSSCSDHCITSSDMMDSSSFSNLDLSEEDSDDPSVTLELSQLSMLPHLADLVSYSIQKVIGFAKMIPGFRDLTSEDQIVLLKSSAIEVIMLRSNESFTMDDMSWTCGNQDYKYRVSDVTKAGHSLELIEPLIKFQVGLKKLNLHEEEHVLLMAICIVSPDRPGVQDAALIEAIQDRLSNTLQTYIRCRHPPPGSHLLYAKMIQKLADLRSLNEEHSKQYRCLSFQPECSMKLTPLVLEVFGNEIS
Peroxisome proliferator-activated receptor gamma (Homo sapiens), sequence (P37231 whole entry, looked up): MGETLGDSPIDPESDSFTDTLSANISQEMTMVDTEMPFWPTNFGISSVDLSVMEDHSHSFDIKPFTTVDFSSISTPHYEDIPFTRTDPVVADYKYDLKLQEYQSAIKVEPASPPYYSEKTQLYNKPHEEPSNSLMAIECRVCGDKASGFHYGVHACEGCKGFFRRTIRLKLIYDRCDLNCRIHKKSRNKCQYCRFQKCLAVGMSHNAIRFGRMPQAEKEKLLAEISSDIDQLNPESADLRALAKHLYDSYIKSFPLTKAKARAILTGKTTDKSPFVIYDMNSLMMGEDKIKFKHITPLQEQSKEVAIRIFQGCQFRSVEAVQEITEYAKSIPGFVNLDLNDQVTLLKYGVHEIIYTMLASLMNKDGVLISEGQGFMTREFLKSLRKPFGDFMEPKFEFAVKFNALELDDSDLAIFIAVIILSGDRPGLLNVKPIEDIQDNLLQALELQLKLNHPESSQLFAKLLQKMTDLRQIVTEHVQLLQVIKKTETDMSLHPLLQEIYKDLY
Androgen receptor (Homo sapiens), sequence (P10275 whole entry, looked up): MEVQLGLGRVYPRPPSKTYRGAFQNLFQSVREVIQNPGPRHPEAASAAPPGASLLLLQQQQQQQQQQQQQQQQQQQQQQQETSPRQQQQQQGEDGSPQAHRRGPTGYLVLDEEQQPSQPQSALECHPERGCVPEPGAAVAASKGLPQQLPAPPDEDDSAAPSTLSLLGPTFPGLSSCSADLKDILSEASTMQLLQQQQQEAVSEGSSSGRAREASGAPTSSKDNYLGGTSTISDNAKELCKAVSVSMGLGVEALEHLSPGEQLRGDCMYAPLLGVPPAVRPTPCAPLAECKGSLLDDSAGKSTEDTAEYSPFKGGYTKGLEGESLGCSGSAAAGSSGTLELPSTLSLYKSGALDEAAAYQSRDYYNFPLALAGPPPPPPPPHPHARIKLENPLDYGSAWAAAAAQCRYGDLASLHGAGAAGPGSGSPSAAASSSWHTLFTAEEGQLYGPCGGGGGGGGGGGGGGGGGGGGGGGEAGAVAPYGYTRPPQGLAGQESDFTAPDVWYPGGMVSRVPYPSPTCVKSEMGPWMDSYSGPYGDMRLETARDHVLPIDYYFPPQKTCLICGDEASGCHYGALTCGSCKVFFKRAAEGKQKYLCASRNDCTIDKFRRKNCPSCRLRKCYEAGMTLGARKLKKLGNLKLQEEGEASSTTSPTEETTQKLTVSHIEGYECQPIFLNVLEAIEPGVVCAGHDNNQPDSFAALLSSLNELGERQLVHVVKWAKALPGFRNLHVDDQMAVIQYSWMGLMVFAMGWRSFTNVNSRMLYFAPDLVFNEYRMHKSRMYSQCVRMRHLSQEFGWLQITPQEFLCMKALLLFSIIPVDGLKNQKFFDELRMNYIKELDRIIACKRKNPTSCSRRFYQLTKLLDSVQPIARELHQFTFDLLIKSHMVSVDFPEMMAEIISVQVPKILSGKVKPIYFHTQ
DNA dC->dU-editing enzyme APOBEC-3G (Homo sapiens), sequence (Q9HC16 whole entry, looked up): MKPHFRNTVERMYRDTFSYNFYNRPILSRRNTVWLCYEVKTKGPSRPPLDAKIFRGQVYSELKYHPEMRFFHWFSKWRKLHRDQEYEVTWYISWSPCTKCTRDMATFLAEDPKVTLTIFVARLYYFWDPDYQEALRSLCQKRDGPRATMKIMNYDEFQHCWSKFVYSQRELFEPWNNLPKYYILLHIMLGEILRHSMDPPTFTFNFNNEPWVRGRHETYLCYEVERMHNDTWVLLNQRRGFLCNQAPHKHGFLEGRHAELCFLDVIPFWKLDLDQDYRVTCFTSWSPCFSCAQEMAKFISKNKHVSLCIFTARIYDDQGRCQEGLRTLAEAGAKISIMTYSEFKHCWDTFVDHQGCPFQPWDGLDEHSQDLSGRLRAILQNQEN
Thyroid hormone receptor beta (Homo sapiens), sequence (P10828 whole entry, looked up): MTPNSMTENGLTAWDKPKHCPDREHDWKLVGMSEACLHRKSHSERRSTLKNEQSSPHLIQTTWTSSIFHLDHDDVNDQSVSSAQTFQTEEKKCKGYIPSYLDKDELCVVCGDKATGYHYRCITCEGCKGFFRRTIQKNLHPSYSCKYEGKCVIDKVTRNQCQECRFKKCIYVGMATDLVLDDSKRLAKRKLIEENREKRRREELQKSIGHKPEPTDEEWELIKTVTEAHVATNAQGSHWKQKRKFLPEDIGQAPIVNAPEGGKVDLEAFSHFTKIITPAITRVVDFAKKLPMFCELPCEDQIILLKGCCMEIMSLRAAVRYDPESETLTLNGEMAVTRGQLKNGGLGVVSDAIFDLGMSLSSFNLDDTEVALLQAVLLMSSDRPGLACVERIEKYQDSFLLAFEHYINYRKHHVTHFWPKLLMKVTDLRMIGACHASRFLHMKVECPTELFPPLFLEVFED
Estrogen receptor (Homo sapiens), sequence (P03372 whole entry, looked up): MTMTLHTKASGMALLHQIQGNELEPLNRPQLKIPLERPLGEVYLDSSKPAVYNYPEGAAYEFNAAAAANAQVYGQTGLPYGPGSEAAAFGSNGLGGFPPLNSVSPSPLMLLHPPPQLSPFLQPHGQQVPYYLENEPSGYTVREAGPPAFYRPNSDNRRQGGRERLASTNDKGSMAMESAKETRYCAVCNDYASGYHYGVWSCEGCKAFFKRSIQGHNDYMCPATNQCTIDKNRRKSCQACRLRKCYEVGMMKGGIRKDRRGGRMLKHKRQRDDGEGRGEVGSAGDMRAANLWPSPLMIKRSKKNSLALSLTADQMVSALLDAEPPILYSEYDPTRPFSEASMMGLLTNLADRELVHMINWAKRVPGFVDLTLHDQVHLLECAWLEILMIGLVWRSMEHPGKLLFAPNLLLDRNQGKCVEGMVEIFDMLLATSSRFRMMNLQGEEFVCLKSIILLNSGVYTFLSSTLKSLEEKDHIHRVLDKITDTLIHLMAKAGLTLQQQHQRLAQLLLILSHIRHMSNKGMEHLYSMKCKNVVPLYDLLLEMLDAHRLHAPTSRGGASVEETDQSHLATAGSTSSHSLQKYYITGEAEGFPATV

CCCCCCCC/C=C\CCCCCCCCN
inactive: Potency [1] | Potency [2] | Potency [4] | outcome [5] | outcome [7] | outcome [8] | max response [10] 8.18%
-29.2%: max response [3]
-3%: max response [6]
0.483%: max response [9]

CCOc1ccc(NC(C)=O)cc1
-2.9% and -4.43%: max response [9]
2.99% and -14.4%: max response [6]
inactive: Potency [1] | Potency [2] | activation [11] 13.2% and 14.9% | Potency [12] | outcome [13] | activation [14] 0.725% | outcome [15] | outcome [16] | Potency [17] | Potency [4] | outcome [5] | outcome [7] | outcome [8] | max response [10] -12.1% and 5.41%

CCCCC(CC)COC(=O)c1ccc(N(C)C)cc1 (configuration not stated)
0.453% and -4.75%: max response [3]
-13.5%: max response [6]
inactive: Potency [1] | Potency [2] | outcome [13] | activation [14] -4.68% | outcome [15] | outcome [16] | Potency [17] | Potency [4] | outcome [5] | outcome [7] | outcome [8] | max response [10] -1.36% and 6.53%
-15.4% and -7.64%: max response [9]

NCCNc1cccc2ccccc12
22%: max response [3]
inactive and 31.6 µM (active): Potency [4]
active: Potency [12] 39.8 µM | Potency [17] 39.8 µM | Potency [10] 44.7 µM
15.9%: max response [6]
inactive: activation [11] 6.42% | activation [14] 3.88% and -4.01% | outcome [15] | outcome [16] | outcome [5] | outcome [7] | outcome [8] | max response [10] -21.1%
2.26% and -22%: max response [9]

CN1CCc2cccc3c2[C@H]1Cc1ccc(O)c(O)c1-3
inactive: outcome [18]

O=C(c1ccc(F)cc1)C1CCN(CCn2c(=S)[nH]c3ccccc3c2=O)CC1
inactive: outcome [18]

CNCCCCOc1ccccc1Cc1ccccc1
inactive: outcome [18]

O=c1[nH]c(=O)n([C@H]2C[C@H](O)[C@@H](CO)O2)cc1F
inactive: outcome [18]

CCCN(CCC)S(=O)(=O)c1ccc(C(=O)O)cc1
inactive: activation [11] -5.06% and 5.71% | Potency [12] | outcome [13] | activation [14] 0.219% and 1.81% | outcome [15] | outcome [16] | Potency [17] | Potency [4] | outcome [5] | outcome [7] | outcome [8] | max response [10] 6.91% and 7.89%
32.2% and 48.9%: max response [3]
-8.2% and -10.3%: max response [9]
-13.7% and -10.4%: max response [6]

CCCCCCCCOc1ccc(C(=O)c2ccccc2)c(O)c1
-1.02%: max response [6]
inactive: Potency [2] | outcome [16] | Potency [17] | Potency [4] | outcome [5] | outcome [7] | outcome [8] | max response [10] -18.6%
16.2%: max response [3]
-13.7%: max response [9]

CCCCOC(=O)CC(CC(=O)OCCCC)(OC(C)=O)C(=O)OCCCC
10.7%: max response [6]
0.806%: max response [3]
-7.31%: max response [9]
inactive: outcome [13] | outcome [15] | outcome [16] | Potency [17] | Potency [4] | outcome [5] | outcome [7] | outcome [8] | max response [10] -5.69%

CC(C)(C)CC(C)(C)c1ccc(O)c(-n2nc3ccccc3n2)c1
inactive: Potency [2] | activation [14] -3.64% | Potency [17] | Potency [4] | outcome [5] | outcome [8]

CN(C)C(=O)Nc1ccc(Cl)c(Cl)c1
0.705%: max response [9]
4.49%: max response [3]
inactive: Potency [1] | Potency [2] | activation [11] 0.958% | Potency [12] | activation [14] -4.05% | outcome [15] | outcome [16] | Potency [17] | outcome [7] | outcome [8] | max response [10] 4.3%
-0.181%: max response [6]

C/C=C/c1ccc(O)c(OC)c1
1.1% and -9.34%: max response [9]
10.7% and 20%: max response [3]
inactive: Potency [1] | Potency [2] | outcome [16] | Potency [17] | outcome [7] | max response [10] 2.19% and -7.41%
-13.6% and -6.37%: max response [6]

CCOc1ccccc1C(N)=O
-1.33%: max response [9]
-16.5%: max response [3]
-15.7%: max response [6]
inactive: Potency [1] | Potency [2] | activation [11] -4.07% | outcome [13] | activation [14] -1.86% | outcome [15] | outcome [16] | Potency [17] | Potency [4] | outcome [5] | outcome [7] | max response [10] 0.966%
